Results taken from the supplement of paper PMC8728848.
The sample as a whole holds a higher share of the strongest signals than the screen did.

Tests used:
Assay in all cases: glycan array binding signal (z-score within array); higher = stronger binding
Conditions in all cases: glycan notation: IUPAC condensed, linker removed
[1] = target: Fuc(a1-2)Gal(b1-3)[Fuc(a1-4)]GlcNAc(b1-3)[Gal(b1-4)GlcNAc(b1-6)]Gal(b1-4)Glc
Method in brief: (§1)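 Glycan array binding is given as a within-array Z-score, which can be read as non-binding when negative. The arrays, 3228 of them, came from the Consortium for Functional Glycomics database and were retained only where the protein sequence was available. Z-scores were averaged across arrays of the same protein sequence at different concentrations or buffers and across linkers.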

Fuc(a1-2)Gal(b1-4)Glc6S = target: Fuc(a1-2)Gal(b1-4)Glc6S
Method in brief: as §1

[2] = target: Fuc(a1-2)Gal(b1-4)GlcNAc(b1-3)Gal(b1-4)GlcNAc(b1-2)Man(a1-3)[Fuc(a1-2)Gal(b1-4)GlcNAc(b1-3)Gal(b1-4)GlcNAc(b1-2)Man(a1-6)]Man(b1-4)GlcNAc(b1-4)GlcNAc
Method in brief: as §1

[3] = target: Fuc(a1-2)Gal(b1-4)[Fuc(a1-3)]GlcNAc(b1-2)Man(a1-3)[Fuc(a1-2)Gal(b1-4)[Fuc(a1-3)]GlcNAc(b1-2)Man(a1-6)]Man(b1-4)GlcNAc(b1-4)[Fuc(a1-6)]GlcNAc
Method in brief: as §1

[4] = target: Fuc(a1-2)Gal6S(b1-3)GlcNAc6S
Method in brief: as §1

[5] = target: Fuc(a1-2)Gal6S(b1-4)Glc6S
Method in brief: as §1

[6] = target: Fuc(a1-2)[Gal(a1-3)]Gal(b1-3)GlcNAc(b1-2)Man(a1-3)[Fuc(a1-2)[Gal(a1-3)]Gal(b1-3)GlcNAc(b1-2)Man(a1-6)]Man(b1-4)GlcNAc(b1-4)[Fuc(a1-6)]GlcNAc
Method in brief: as §1

[7] = target: Fuc(a1-2)[Gal(a1-3)]Gal(b1-4)GlcNAc(b1-3)GalNAc
Method in brief: as §1

[8] = target: Fuc(a1-2)[GalNAc(a1-3)]Gal(b1-4)[Fuc(a1-3)]GlcNAc
Method in brief: as §1

[9] = target: Fuc(a1-3)[Gal(b1-4)]GlcNAc(b1-2)Man(a1-3)[Fuc(a1-3)[Gal(b1-4)]GlcNAc(b1-2)Man(a1-6)]Man(b1-4)GlcNAc(b1-4)GlcNAc
Method in brief: as §1

[10] = target: Fuc(a1-3)[Gal(b1-4)]GlcNAc(b1-6)[Neu5Ac(a2-3)Gal(b1-3)]GalNAc
Method in brief: as §1

Gal(a1-2)Gal = target: Gal(a1-2)Gal
Method in brief: as §1

[11] = target: Gal(a1-3)Gal(b1-3)GlcNAc(b1-2)Man(a1-3)[Gal(a1-3)Gal(b1-3)GlcNAc(b1-2)Man(a1-6)]Man(b1-4)GlcNAc(b1-4)GlcNAc
Method in brief: as §1

Gal(b1-3)Gal(b1-4)GlcNAc = target: Gal(b1-3)Gal(b1-4)GlcNAc
Method in brief: as §1

[12] = target: Gal(b1-3)[Fuc(a1-4)]GlcNAc
Method in brief: as §1

[13] = target: Gal(b1-3)[Neu5Ac(a2-6)]GlcNAc
Method in brief: as §1

[14] = target: Gal(b1-3)[Neu5Ac(b2-6)]GlcNAc
Method in brief: as §1

[15] = target: Gal(b1-4)GlcNAc(b1-2)Man(a1-3)[Gal(b1-4)GlcNAc(b1-2)Man(a1-6)]Man(b1-4)GlcNAc(b1-4)GlcNAc
Method in brief: as §1

[16] = target: Gal(b1-4)GlcNAc(b1-2)Man(a1-3)[Gal(b1-4)GlcNAc(b1-2)Man(a1-6)]Man(b1-4)GlcNAc(b1-4)[Fuc(a1-6)]GlcNAc
Method in brief: as §1

[17] = target: Gal(b1-4)GlcNAc(b1-2)Man(a1-3)[Man(a1-6)]Man(b1-4)GlcNAc(b1-4)GlcNAc
Method in brief: as §1

Gal3S(b1-4)GlcNAc6S = target: Gal3S(b1-4)GlcNAc6S
Method in brief: as §1

Gal3S4S(b1-4)GlcNAc = target: Gal3S4S(b1-4)GlcNAc
Method in brief: as §1

[18] = target: GalNAc3S(b1-4)[Fuc(a1-3)]GlcNAc
Method in brief: as §1

Glc(a1-6)Glc(a1-6)Glc = target: Glc(a1-6)Glc(a1-6)Glc
Method in brief: as §1

[19] = target: GlcNAc(b1-2)[GlcNAc(b1-4)]Man(a1-3)[GlcNAc(b1-2)Man(a1-6)]Man(b1-4)GlcNAc(b1-4)GlcNAc
Method in brief: as §1

[20] = target: GlcNAc(b1-3)Gal(b1-4)GlcNAc(b1-3)Gal(b1-4)GlcNAc(b1-3)GalNAc
Method in brief: as §1

[21] = target: Man(a1-2)Man(a1-2)Man(a1-3)Man
Method in brief: as §1

[22] = target: Man(a1-2)Man(a1-2)Man(a1-3)[Man(a1-2)Man(a1-3)[Man(a1-2)Man(a1-6)]Man(a1-6)]Man(b1-4)GlcNAc(b1-4)GlcNAc
Method in brief: as §1

[23] = target: Man(a1-2)Man(a1-2)Man(a1-3)[Man(a1-2)Man(a1-6)[Man(a1-3)]Man(a1-6)]Man(b1-4)GlcNAc(b1-4)GlcNAc
Method in brief: as §1

[24] = target: Man(a1-2)Man(a1-3)[Man(a1-3)[Man(a1-6)]Man(a1-6)]Man(b1-4)GlcNAc(b1-4)GlcNAc
Method in brief: as §1

B1: Nictaba (Nicotiana tabacum), Q94EW1 (protein)
chain: MQGQWIAARDLSITWVDNPQYWTWKTVDPNIEVAELRRVAWLDIYGKIETKNLIRKTSYAVYLVFKLTDNPRELERATASLRFVNEVAEGAGIEGTTVFISKKKKLPGELGRFPHLRSDGWLEIKLGEFFNNLGEDGEVEMRLMEINDKTWKSGIIVKGFDIRPN
glycan array binding signal (z-score) [1]: -0.29 | glycan array binding signal (z-score) (Fuc(a1-2)Gal(b1-4)Glc6S): -0.254 | glycan array binding signal (z-score) [2]: 3.54 | glycan array binding signal (z-score) [3]: 5.19 | glycan array binding signal (z-score) [4]: -0.381 | glycan array binding signal (z-score) [5]: -0.234 | glycan array binding signal (z-score) [6]: -0.187 | glycan array binding signal (z-score) [7]: -0.273 | glycan array binding signal (z-score) [8]: -0.307 | glycan array binding signal (z-score) [9]: 5.57 | glycan array binding signal (z-score) [10]: -0.295 | glycan array binding signal (z-score) (Gal(a1-2)Gal): -0.289 | glycan array binding signal (z-score) [11]: -0.148 | glycan array binding signal (z-score) (Gal(b1-3)Gal(b1-4)GlcNAc): -0.321 | glycan array binding signal (z-score) [12]: -0.271 | glycan array binding signal (z-score) [13]: -0.332 | glycan array binding signal (z-score) [14]: -0.39 | glycan array binding signal (z-score) [15]: 3.74 | glycan array binding signal (z-score) [16]: 1.64 | glycan array binding signal (z-score) [17]: 3.52 | glycan array binding signal (z-score) (Gal3S(b1-4)GlcNAc6S): -0.163 | glycan array binding signal (z-score) (Gal3S4S(b1-4)GlcNAc): -0.289 | glycan array binding signal (z-score) [18]: -0.387 | glycan array binding signal (z-score) (Glc(a1-6)Glc(a1-6)Glc): -0.295 | glycan array binding signal (z-score) [19]: -0.101 | glycan array binding signal (z-score) [20]: -0.388 | glycan array binding signal (z-score) [21]: -0.29 | glycan array binding signal (z-score) [22]: 3.93 | glycan array binding signal (z-score) [23]: 4 | glycan array binding signal (z-score) [24]: 4.38
